# Assay results published in PubChem BioAssay (EPA / NIEHS).
# Results filed as inconclusive are left out. Calls of active or inactive are those of the source. Rule for the calls: active = hit-call score of the fitted dose curve at least 0.9, where 1 is the maximum; inconclusive = response in the unintended direction; inactive = score below 0.9.
# Columns and labels:
# [1] = molecular target: sheep Cyclooxygenase-1 (Cox1), PTGS1 (gene 443551) (UniProt P05979); experiment: NVS_ENZ_oCOX1: NovaScreen (NVS) Enzymatic Assay for sheep Cyclooxygenase-1 (Cox1) (AID 2283239);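 note: actives reduce cyclooxygenase activity so potencies are for inhibitors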
# sheep Cyclooxygenase-1 (Cox1), PTGS1 (gene 443551), sequence (P05979 whole entry, looked up): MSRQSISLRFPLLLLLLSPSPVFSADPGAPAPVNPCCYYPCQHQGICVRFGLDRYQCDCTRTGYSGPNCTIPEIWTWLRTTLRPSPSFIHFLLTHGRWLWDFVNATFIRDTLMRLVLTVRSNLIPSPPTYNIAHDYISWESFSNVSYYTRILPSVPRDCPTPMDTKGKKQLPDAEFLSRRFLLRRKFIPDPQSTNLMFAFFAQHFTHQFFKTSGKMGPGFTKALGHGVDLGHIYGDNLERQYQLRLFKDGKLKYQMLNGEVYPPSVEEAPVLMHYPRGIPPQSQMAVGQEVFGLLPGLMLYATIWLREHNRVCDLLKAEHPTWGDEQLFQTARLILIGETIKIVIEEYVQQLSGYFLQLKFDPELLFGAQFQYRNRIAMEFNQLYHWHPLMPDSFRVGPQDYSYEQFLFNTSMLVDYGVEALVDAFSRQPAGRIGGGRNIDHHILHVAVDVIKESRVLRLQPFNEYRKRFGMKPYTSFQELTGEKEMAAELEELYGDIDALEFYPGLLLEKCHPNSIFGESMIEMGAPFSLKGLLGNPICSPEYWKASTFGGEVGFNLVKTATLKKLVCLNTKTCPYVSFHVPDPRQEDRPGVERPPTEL
# Procedure, shortened: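 Absorbance read-out of cyclooxygenase activity in a cell-free preparation from sheep seminal vesicles, taken 0.66 hour after dosing. Initial testing was in duplicate at 25 uM, and confirmatory testing was run in concentration series.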
# [2] = molecular target: Adenosine receptor A1 (Bos taurus) (UniProt P28190); experiment: NVS_GPCR_bAdoR_NonSelective: NovaScreen (NVS) G Protein-Coupled Receptor Assay for bovine Adenosine Receptor (AdoR), Non-selective Binding (AID 2283244)
# Adenosine receptor A1 (Bos taurus), sequence (P28190 whole entry, looked up): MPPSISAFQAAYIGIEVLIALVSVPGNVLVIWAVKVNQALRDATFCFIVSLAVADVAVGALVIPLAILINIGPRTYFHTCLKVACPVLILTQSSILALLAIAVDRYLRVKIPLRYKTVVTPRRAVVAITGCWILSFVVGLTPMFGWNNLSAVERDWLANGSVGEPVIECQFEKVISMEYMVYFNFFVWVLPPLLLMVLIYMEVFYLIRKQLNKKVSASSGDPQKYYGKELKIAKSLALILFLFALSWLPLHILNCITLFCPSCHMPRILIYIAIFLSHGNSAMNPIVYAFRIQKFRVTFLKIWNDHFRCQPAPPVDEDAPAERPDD
# Procedure, shortened: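 Cell-free binding with membranes from bovine striatum: radioligand displaced by test chemical, read after 1 h by filtration and scintillation. Single-point 25 uM duplicate primary, 50 uM top concentration in follow-up curves, DMSO baseline.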
# [3] = molecular target: guinea pig Leukotriene D4 Receptor (LTD4), CYSLTR1 (gene 100135514) (UniProt Q2NNR5); experiment: NVS_GPCR_gLTD4: NovaScreen (NVS) G Protein-Coupled Receptor Assay for guinea pig Leukotriene D4 Receptor (LTD4) (AID 2283248)
# guinea pig Leukotriene D4 Receptor (LTD4), CYSLTR1 (gene 100135514), sequence (Q2NNR5 whole entry, looked up): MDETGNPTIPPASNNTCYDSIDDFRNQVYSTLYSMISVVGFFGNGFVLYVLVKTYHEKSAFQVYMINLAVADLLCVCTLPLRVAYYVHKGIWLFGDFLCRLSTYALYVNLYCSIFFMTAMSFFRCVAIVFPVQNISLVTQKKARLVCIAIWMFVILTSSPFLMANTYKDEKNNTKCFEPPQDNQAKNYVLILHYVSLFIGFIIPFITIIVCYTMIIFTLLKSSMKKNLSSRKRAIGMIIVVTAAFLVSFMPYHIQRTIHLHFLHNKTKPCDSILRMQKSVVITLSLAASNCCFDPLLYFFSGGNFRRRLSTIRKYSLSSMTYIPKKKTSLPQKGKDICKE
# Procedure, shortened: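 Guinea pig lung membrane preparation; bound radioligand measured by filter scintillation after 1 h, loss of signal versus DMSO marking displacement. Compounds tested at 25 uM in duplicate, hits retested to max 50 uM.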
# [4] = molecular target: rat Monoamine Oxidase, MAO-B, Peripheral (MAOBP), Maob (gene 25750) (UniProt P19643); experiment: NVS_ENZ_rMAOBP: NovaScreen (NVS) Enzymatic Assay for rat Monoamine Oxidase, MAO-B, Peripheral (MAOBP) (AID 2283242)
# [5] = test system: bovine Histamine 1 Receptor (H1), gene 281231; experiment: NVS_GPCR_bH1: NovaScreen (NVS) G Protein-Coupled Receptor Assay for bovine Histamine 1 Receptor (H1) (AID 2283246)
# Procedure, shortened: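 Hits from a 25 uM duplicate primary screen were retested in concentration series (top 50 uM); binding measured as scintillation-counted displacement of radioligand from bovine cerebellar membranes after 1 h, normalised to DMSO.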
# [6] = molecular target: guinea pig Opioid, Kappa 1 Receptor (OpiateK), OPRK1 (gene 100135587) (UniProt P41144); experiment: NVS_GPCR_gOpiateK: NovaScreen (NVS) G Protein-Coupled Receptor Assay for guinea pig Opioid, Kappa 1 Receptor (OpiateK) (AID 2283252);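 note: active means reduced radioligand binding relative to DMSO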
# guinea pig Opioid, Kappa 1 Receptor (OpiateK), OPRK1 (gene 100135587), sequence (P41144 whole entry, looked up): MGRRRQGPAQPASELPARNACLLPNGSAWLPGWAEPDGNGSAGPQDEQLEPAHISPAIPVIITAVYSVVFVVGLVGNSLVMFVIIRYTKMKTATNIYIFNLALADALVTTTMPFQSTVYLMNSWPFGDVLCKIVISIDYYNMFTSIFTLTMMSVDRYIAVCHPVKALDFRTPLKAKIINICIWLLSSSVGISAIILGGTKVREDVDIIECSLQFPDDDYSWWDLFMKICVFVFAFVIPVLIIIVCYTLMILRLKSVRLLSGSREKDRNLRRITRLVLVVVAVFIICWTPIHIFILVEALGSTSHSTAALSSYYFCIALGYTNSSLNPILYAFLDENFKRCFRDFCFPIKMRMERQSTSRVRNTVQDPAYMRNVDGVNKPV
# Procedure, shortened: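 Radioligand binding to kappa opioid receptor in guinea pig cerebellar membranes, read by filtration and scintillation at 2 h. Compounds first tested in duplicate at 25 uM, then actives in concentration series; signal loss fitted against DMSO.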
# [7] = molecular target: human Serotonin, 5-Hydroxytryptamine Receptor 6 (5HT6), HTR6 (gene 3362) (UniProt P50406); experiment: NVS_GPCR_h5HT6: NovaScreen (NVS) G Protein-Coupled Receptor Assay for human Serotonin, 5-Hydroxytryptamine Receptor 6 (5HT6) (AID 2283253)
# human Serotonin, 5-Hydroxytryptamine Receptor 6 (5HT6), HTR6 (gene 3362), sequence (P50406 whole entry, looked up): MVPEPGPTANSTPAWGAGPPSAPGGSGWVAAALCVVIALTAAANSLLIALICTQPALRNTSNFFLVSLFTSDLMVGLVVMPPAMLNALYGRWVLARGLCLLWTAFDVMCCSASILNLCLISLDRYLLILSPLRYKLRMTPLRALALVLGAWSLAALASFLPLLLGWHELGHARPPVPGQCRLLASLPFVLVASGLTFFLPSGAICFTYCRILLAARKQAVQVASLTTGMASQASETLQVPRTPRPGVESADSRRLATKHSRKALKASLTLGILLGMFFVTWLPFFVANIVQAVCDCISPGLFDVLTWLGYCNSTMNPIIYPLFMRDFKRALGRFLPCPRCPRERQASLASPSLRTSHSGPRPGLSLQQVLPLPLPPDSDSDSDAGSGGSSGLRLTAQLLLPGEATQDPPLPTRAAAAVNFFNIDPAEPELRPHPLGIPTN
# Procedure, shortened: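 Filter scintillation counting of radioligand displacement from HEK293-expressed 5HT6, 1 hour post-dose, with loss of signal relative to DMSO. Single 25 uM duplicates first, with concentration series for confirmation.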
# [8] = test system: bovine Angiotensin II Receptor Type 2 (AT2), gene 407157; experiment: NVS_GPCR_bAT2: NovaScreen (NVS) G Protein-Coupled Receptor Assay for bovine Angiotensin II Receptor Type 2 (AT2) (AID 2283240)
# Procedure, shortened: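 Radioligand displacement on bovine cerebellar membranes, 1 hour incubation, filter-based scintillation counting; loss of signal vs DMSO. Duplicate single-point screen at 25 uM, then concentration-response to 50 uM maximum.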
# [9] = NVS_GPCR_bNPY_NonSelective: NovaScreen (NVS) G Protein-Coupled Receptor Assay for bovine Neuropeptide Y (NPY) Receptor, Non-selective Binding (AID 2283245)
# Procedure, shortened: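 Displacement of radioligand from bovine hippocampal membrane receptors, read by filtration and scintillation counting after 1 hour. Concentration-response to a top of 50 uM followed a 25 uM duplicate primary screen. Loss of signal versus DMSO.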
# [10] = test system: guinea pig Leukotriene B4 Receptor (LTB4), gene 100379538; experiment: NVS_GPCR_gLTB4: NovaScreen (NVS) G Protein-Coupled Receptor Assay for guinea pig Leukotriene B4 Receptor (LTB4) (AID 2283247)
# Procedure, shortened: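 Membranes from guinea pig spleen incubated 2 h with radioligand and compound; bound counts measured by filtration and scintillation. Screened first at 25 uM in duplicate, then actives titrated to a 50 uM top concentration relative to DMSO.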
# [11] = molecular target: human Serotonin, 5-Hydroxytryptamine Receptor 2A (5HT2A), HTR2A (gene 3356) (UniProt P28223); experiment: NVS_GPCR_h5HT2A: NovaScreen (NVS) G Protein-Coupled Receptor Assay for human Serotonin, 5-Hydroxytryptamine Receptor 2A (5HT2A) (AID 2283249)
# Procedure, shortened: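 Radioligand displacement on human cortex tissue extract, counted by filtration and scintillation 1.5 h post-dosing. Initial single-concentration screen at 25 uM in duplicate, concentration series in follow-up; DMSO as baseline.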
# [12] = test system: guinea pig Muscarinic, Peripheral (Mperiperal) Receptor, Non-selective Binding, gene 100379235; experiment: NVS_GPCR_gMPeripheral_NonSelective: NovaScreen (NVS) G Protein-Coupled Receptor Assay for guinea pig Muscarinic, Peripheral (Mperiperal) Receptor, Non-selective Binding (AID 2283250)
# Procedure, shortened: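 Screened in duplicate at 25 uM, hits retested in concentration series to 50 uM max, using bladder membrane radioligand displacement from guinea pig. Filtration and scintillation counting 1 h post-dose, fitted relative to DMSO.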
# [13] = molecular target: human Serotonin, 5-Hydroxytryptamine Receptor 5A (5HT5A), HTR5A (gene 3361) (UniProt P47898); experiment: NVS_GPCR_h5HT5A: NovaScreen (NVS) G Protein-Coupled Receptor Assay for human Serotonin, 5-Hydroxytryptamine Receptor 5A (5HT5A) (AID 2283251)
# human Serotonin, 5-Hydroxytryptamine Receptor 5A (5HT5A), HTR5A (gene 3361), sequence (P47898 whole entry, looked up): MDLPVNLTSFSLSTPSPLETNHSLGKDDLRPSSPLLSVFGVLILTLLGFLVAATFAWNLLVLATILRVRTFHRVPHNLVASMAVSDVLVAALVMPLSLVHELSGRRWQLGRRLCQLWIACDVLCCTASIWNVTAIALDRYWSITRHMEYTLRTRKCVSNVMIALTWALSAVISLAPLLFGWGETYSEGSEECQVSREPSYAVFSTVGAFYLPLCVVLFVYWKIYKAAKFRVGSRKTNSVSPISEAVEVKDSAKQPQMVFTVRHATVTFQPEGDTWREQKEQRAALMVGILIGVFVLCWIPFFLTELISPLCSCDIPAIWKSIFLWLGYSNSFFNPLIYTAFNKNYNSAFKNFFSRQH
# Procedure, shortened: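 Membranes from HEK293 cells, radioligand binding read by filtration and scintillation after 1 h. Single-concentration duplicate testing at 25 uM, then concentration-response for actives; positive-direction fitting relative to DMSO.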
# [14] = molecular target: human Adenosine A1 Receptor (AdoRA1), ADORA1 (gene 134) (UniProt P30542); experiment: NVS_GPCR_hAdoRA1: NovaScreen (NVS) G Protein-Coupled Receptor Assay for human Adenosine A1 Receptor (AdoRA1) (AID 2283254)
# human Adenosine A1 Receptor (AdoRA1), ADORA1 (gene 134), sequence (P30542 whole entry, looked up): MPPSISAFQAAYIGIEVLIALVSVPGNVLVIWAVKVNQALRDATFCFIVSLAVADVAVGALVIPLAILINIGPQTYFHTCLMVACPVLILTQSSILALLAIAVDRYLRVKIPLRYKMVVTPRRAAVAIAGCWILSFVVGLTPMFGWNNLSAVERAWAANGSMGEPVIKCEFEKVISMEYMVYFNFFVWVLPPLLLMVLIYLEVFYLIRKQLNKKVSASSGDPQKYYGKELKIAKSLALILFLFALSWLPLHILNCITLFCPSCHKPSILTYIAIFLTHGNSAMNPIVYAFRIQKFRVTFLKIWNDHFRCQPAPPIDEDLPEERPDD
# Procedure, shortened: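 Each chemical is first tested twice at 25 uM, actives later in dilution series, against a radioligand bound to human cortex membranes; after 1 h, filter-retained counts are compared with DMSO controls, lower signal indicating displacement.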
# [15] = molecular target: human Serotonin, 5-Hydroxytryptamine Receptor 7 (5HT7), HTR7 (gene 3363) (UniProt P34969); experiment: NVS_GPCR_h5HT7: NovaScreen (NVS) G Protein-Coupled Receptor Assay for human Serotonin, 5-Hydroxytryptamine Receptor 7 (5HT7) (AID 2283255);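 note: hits reduce specific radioligand binding relative to DMSO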
# human Serotonin, 5-Hydroxytryptamine Receptor 7 (5HT7), HTR7 (gene 3363), sequence (P34969 whole entry, looked up): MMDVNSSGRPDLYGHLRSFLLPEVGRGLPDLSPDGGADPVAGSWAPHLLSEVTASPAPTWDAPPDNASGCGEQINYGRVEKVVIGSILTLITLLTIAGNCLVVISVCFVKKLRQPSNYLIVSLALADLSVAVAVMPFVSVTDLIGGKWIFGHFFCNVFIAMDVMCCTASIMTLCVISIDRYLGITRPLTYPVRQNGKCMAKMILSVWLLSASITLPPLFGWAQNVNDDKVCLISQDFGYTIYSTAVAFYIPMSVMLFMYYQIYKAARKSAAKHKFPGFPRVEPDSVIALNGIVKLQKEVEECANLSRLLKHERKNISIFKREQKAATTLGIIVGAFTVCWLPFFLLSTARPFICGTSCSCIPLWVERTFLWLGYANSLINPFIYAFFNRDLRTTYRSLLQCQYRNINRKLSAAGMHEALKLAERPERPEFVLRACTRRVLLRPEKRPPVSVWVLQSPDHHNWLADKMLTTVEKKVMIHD
# Procedure, shortened: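 Filter-bound radioactivity counted after 1 h, with loss of specific radioligand binding fitted against DMSO. Membrane protein came from CHO cells expressing human 5HT7. Chemicals were tested first at 25 uM in duplicate, then in concentration series if active.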
# [16] = molecular target: human Adenosine A2a Receptor (AdoRA2a), ADORA2A (gene 135) (UniProt P29274); experiment: NVS_GPCR_hAdoRA2a: NovaScreen (NVS) G Protein-Coupled Receptor Assay for human Adenosine A2a Receptor (AdoRA2a) (AID 2283256)
# human Adenosine A2a Receptor (AdoRA2a), ADORA2A (gene 135), sequence (P29274 whole entry, looked up): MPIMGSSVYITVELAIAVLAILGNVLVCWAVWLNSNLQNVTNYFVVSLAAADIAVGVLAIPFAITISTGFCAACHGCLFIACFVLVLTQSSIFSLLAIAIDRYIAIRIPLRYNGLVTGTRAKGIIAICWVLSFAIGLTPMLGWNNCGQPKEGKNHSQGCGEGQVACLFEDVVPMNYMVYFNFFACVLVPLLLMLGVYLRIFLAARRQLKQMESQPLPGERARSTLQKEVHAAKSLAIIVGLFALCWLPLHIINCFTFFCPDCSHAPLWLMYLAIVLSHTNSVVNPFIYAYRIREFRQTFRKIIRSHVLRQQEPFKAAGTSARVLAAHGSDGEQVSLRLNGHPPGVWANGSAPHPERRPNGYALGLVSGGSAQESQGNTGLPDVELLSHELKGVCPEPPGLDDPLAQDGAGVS
# Procedure, shortened: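 HEK293-derived receptor preparation, radioligand displacement, 1.5 h, filtration + scintillation read. Loss of bound signal scored vs DMSO. Single-point 25 uM in duplicate first, then concentration-response for actives.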
# [17] = molecular target: human Adrenergic, Alpha 2A Receptor (Adra2A), ADRA2A (gene 150) (UniProt P08913); experiment: NVS_GPCR_hAdra2A: NovaScreen (NVS) G Protein-Coupled Receptor Assay for human Adrenergic, Alpha 2A Receptor (Adra2A) (AID 2283257)
# human Adrenergic, Alpha 2A Receptor (Adra2A), ADRA2A (gene 150), sequence (P08913 whole entry, looked up): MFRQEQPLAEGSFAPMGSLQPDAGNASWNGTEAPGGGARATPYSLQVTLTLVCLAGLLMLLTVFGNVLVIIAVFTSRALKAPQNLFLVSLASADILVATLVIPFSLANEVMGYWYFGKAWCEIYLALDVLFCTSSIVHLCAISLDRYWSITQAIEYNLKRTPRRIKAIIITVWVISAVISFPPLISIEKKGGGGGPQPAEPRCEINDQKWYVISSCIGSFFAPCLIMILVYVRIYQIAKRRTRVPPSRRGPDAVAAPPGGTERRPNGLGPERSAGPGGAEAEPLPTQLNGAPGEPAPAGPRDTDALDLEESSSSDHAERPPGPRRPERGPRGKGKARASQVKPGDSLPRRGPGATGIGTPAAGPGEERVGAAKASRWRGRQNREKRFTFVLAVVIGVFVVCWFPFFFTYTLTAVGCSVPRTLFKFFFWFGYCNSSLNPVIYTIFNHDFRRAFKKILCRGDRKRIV
# Procedure, shortened: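 Displacement of a specific radioligand from HT29 membrane protein was counted by filter scintillation after 1 h. Compounds were screened in duplicate at 25 uM, and actives were retested in concentration series. Fitting was positive-direction against DMSO.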
# [18] = molecular target: human Adrenergic, Beta 1 Receptor (Adrb1), ADRB1 (gene 153) (UniProt P08588); experiment: NVS_GPCR_hAdrb1: NovaScreen (NVS) G Protein-Coupled Receptor Assay for human Adrenergic, Beta 1 Receptor (Adrb1) (AID 2283258)
# human Adrenergic, Beta 1 Receptor (Adrb1), ADRB1 (gene 153), sequence (P08588 whole entry, looked up): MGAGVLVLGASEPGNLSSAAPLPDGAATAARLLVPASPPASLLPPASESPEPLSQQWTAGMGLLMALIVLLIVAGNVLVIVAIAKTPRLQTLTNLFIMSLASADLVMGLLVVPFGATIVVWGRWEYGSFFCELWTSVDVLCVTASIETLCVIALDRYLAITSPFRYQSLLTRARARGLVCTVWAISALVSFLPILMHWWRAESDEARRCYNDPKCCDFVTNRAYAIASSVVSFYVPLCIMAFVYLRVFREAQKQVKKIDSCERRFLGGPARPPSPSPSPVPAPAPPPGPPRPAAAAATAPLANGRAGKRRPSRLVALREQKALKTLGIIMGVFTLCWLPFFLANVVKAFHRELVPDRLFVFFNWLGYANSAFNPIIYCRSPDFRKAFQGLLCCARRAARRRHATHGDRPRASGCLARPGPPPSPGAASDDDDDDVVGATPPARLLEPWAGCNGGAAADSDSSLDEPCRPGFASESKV
# Procedure, shortened: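 Membranes/protein extracted from human neuroepithelioma cells, radioligand competition binding read by filtration and scintillation 2 h post-dose. Single 25 uM duplicate screen, then concentration-response follow-up; DMSO as negative control.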
# [19] = molecular target: bovine Dopamine Receptor (DR), Non-selective Binding, DRD1 (gene 281125) (UniProt Q95136); experiment: NVS_GPCR_bDR_NonSelective: NovaScreen (NVS) G Protein-Coupled Receptor Assay for bovine Dopamine Receptor (DR), Non-selective Binding (AID 2283241)
# Procedure, shortened: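 Filter-based radioligand binding with bovine striatal membrane, incubated 1 h; DMSO as negative baseline. Initial duplicate single-point test at 25 uM preceded concentration series for actives.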
# [20] = test system: rat Monoamine Oxidase, MAO-A, Central (MAOAC), gene 29253; experiment: NVS_ENZ_rMAOAC: NovaScreen (NVS) Enzymatic Assay for rat Monoamine Oxidase, MAO-A, Central (MAOAC) (AID 2283243);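 note: potency refers to inhibition seen as signal drop below DMSO baseline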
# Procedure, shortened: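 Lysate-based radiometric enzyme assay using rat brain tissue; 1.5 h treatment; 25 uM single-point duplicate screen, concentration-response follow-up; loss of signal versus DMSO.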
smiles,measurement,setting,value
CC(C)(C)c1cc(O)ccc1O,AC50,[1],11 µM (active)
same,outcome,[2],inactive
ClCCBr,outcome,[1],inactive
same,outcome,[3],inactive
C[C@]12CCC(=O)C[C@@H]1CC[C@@H]1[C@@H]2CC[C@]2(C)[C@@H](O)CC[C@@H]12,outcome,[4],inactive
COC(=O)Cc1ccccc1,outcome,[1],inactive
C[C@@H]1C[C@@H]([C@H](O)CC2CC(=O)NC(=O)C2)C(=O)[C@@H](C)C1,outcome,[5],inactive
Cn1sc(Cl)cc1=O,outcome,[2],inactive
same,outcome,[6],inactive
same,outcome,[7],inactive
CC(=O)[O][Hg][c]1ccccc1,AC50,[8],37.4 µM (active)
same,AC50,[2],25 µM (active)
same,AC50,[9],4.57 µM (active)
same,AC50,[10],3.45 µM (active)
same,AC50,[3],1.58 µM (active)
same,AC50,[11],19.1 µM (active)
same,AC50,[12],6 µM (active)
same,AC50,[13],0.791 µM (active)
same,AC50,[6],31.4 µM (active)
same,AC50,[7],1.32 µM (active)
same,AC50,[14],25 µM (active)
same,AC50,[15],0.577 µM (active)
same,AC50,[16],6.98 µM (active)
same,AC50,[17],20.1 µM (active)
same,AC50,[18],0.993 µM (active)
C=C(C)C(=O)[O][Sn]([CH2]CCC)([CH2]CCC)[CH2]CCC,AC50,[8],25 µM (active)
same,AC50,[19],10.6 µM (active)
same,AC50,[9],2.56 µM (active)
same,AC50,[10],6.14 µM (active)
same,AC50,[3],1.86 µM (active)
same,AC50,[11],36.2 µM (active)
same,AC50,[12],14 µM (active)
same,AC50,[13],2.16 µM (active)
same,AC50,[6],16.9 µM (active)
same,AC50,[7],4.82 µM (active)
same,AC50,[14],25 µM (active)
same,AC50,[15],0.499 µM (active)
same,AC50,[16],6.84 µM (active)
same,AC50,[17],4.06 µM (active)
same,AC50,[18],0.925 µM (active)
COP(=S)(OC)Oc1ccc(Sc2ccc(OP(=S)(OC)OC)cc2)cc1,outcome,[3],inactive
same,AC50,[16],17.1 µM (active)
Cl/C=C\C[N+]12CN3CN(CN(C3)C1)C2,AC50,[1],5.46 µM (active)
COc1ccc(OC)c(C=O)c1,AC50,[20],17.3 µM (active)
O=C(O)C(F)(F)C(F)(F)C(F)(F)C(F)(F)C(F)(F)C(F)(F)F,AC50,[10],17.3 µM (active)
Oc1ccc(-c2ccccc2)cc1,outcome,[1],inactive
same,AC50,[20],13.8 µM (active)
CC(C)(OO)c1ccccc1,AC50,[1],2.76 µM (active)
COc1cc(-c2ccc(N)c(OC)c2)ccc1N,outcome,[2],inactive
same,outcome,[15],inactive
Oc1c(I)cc(I)cc1I,outcome,[16],inactive
